Results taken from PubChem BioAssay.
Activity calls are given as the source filed them. Unless noted, how the calls were made is not given here.

Columns and labels:
[1] = anti-His antibody binders, primary screen, artefact control for SMM control protein annotation, biochemical, small-molecule microarray, 635 nm fluorescence (AID 1128); conditions: anti-His Alexa647 antibody binding, higher = more signal;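 further: score merges feature fluorescence with signal-to-noise for each printed compound spot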
[2] = system: Human papillomavirus type 1a E7 protein (residues 1-88); assay: HPV1a E7 small-molecule binders, primary screen, biochemical, small-molecule microarray, residues 1-88, 635 nm (AID 1129); conditions: small-molecule microarray binding, fluorescence 635 nm; higher = more signal
[3] = molecular target: Focal adhesion kinase 1 (Homo sapiens) (UniProt Q05397); assay: small-molecule microarray binders of FAK, primary screen, biochemical, 635/667 nm fluorescence, BSA, DTT (AID 1130); conditions: PTK2 binding, 635 nm fluorescence, higher = more signal;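 further: composite of spot emission at 667 nm and signal to noise over triplicate slides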
Sequence of Focal adhesion kinase 1 (Homo sapiens) (Q05397 whole entry, looked up): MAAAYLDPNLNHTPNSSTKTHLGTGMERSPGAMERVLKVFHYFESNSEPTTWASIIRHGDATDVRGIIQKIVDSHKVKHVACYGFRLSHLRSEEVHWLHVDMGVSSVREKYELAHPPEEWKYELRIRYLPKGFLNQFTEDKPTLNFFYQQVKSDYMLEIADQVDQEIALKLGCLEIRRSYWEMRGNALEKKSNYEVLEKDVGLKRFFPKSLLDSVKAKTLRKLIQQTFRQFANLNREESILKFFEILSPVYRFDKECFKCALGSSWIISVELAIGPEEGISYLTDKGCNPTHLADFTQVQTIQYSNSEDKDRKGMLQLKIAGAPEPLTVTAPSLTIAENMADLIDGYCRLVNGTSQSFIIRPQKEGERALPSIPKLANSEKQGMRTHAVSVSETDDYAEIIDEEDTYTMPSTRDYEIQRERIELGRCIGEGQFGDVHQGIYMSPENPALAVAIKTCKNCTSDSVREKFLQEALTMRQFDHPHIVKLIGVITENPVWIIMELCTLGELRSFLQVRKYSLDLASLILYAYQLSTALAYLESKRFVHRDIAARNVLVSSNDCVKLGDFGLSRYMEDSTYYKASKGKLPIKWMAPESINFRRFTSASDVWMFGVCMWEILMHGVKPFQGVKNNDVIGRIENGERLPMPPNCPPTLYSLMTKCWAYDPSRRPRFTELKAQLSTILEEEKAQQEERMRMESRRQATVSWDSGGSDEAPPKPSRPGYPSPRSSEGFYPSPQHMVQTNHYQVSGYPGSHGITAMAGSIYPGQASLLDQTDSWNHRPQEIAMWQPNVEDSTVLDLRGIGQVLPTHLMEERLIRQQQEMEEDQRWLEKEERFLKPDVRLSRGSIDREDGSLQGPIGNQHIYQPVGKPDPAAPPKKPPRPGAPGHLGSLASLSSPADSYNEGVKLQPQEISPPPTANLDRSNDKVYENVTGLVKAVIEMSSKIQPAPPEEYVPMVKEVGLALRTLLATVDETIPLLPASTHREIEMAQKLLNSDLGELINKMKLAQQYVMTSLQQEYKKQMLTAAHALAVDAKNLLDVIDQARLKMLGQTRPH

[4] = system: Fibrinogen (Alexa647-labelled); assay: fibrinogen binders on compound microarrays, profiling panel, artefact control for SMM control-protein annotation, biochemical, small-molecule microarray, 635/667 nm fluorescence (AID 1131); conditions: fibrinogen-A647 binding fluorescence, higher = more signal;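 further: z-score merges 667 nm fluorescence with per-spot signal-to-noise over triplicate slides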
[5] = molecular target: Follistatin (Homo sapiens) (UniProt P19883); assay: follistatin binders on small-molecule microarrays, primary screen, biochemical, small-molecule microarray, 635/667 nm fluorescence (AID 1132); conditions: FST binding, 635 nm fluorescence, higher = more signal
Sequence of Follistatin (Homo sapiens) (P19883 whole entry, looked up): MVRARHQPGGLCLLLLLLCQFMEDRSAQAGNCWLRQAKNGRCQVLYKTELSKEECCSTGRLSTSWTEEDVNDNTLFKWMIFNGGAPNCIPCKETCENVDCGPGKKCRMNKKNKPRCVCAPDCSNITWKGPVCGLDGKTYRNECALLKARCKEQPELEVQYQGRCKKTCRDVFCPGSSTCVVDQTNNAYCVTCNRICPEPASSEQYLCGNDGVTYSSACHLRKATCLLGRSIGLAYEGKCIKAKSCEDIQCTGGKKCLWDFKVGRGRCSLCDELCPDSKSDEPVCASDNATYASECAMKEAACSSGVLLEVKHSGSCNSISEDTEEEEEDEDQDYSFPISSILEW

[6] = molecular target: Fibroblast growth factor 2 (Homo sapiens) (UniProt P09038); assay: FGF2 binders on small-molecule microarrays, primary screen, biochemical, small-molecule microarray, 635/667 nm fluorescence (AID 1133); conditions: small-molecule microarray binding, FGF2, fluorescence 635/667; higher = more signal
Sequence of Fibroblast growth factor 2 (Homo sapiens) (P09038 whole entry, looked up): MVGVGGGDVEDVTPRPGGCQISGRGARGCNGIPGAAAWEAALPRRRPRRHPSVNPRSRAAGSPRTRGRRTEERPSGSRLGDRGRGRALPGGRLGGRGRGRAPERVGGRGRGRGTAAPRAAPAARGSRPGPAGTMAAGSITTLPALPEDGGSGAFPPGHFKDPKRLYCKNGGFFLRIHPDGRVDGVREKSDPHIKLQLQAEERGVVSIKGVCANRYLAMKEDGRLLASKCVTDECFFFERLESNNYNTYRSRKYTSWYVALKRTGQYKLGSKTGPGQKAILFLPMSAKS

[7] = mitochondrial membrane potential change in A549 cells, profiling panel, cell-based, JC-1 fluorescence, basal, 24 h, 100 nL (AID 1138); conditions: higher = more signal;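 further: A549 lung adenocarcinoma cells under basal conditions with no added stimulus; test concentration not given here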
Lefty1 = Lefty1 binders on small-molecule microarrays, primary screen, biochemical, small-molecule microarray, 635/667 nm fluorescence (AID 1139); conditions: small-molecule microarray binding, fluorescence 635/667; higher = more signal
[8] = system: wheat germ agglutinin (Triticum aestivum), Alexa647-labelled; assay: wheat germ agglutinin binders on compound microarrays, profiling panel, artefact control for SMM control-protein annotation, biochemical, small-molecule microarray, 635/667 nm fluorescence (AID 1140); conditions: WGA-A647 binding, 635 nm fluorescence, higher = more signal;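 further: score merges 667 nm feature emission with signal to noise over triplicate slides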
[9] = molecular target: Luciferin 4-monooxygenase (Photinus pyralis) (UniProt P08659); assay: firefly luciferase enzyme inhibitors, primary screen, biochemical, luminescence, purified enzyme, 2006 set (AID 1141); conditions: SteadyGlo luminescence, 30 min, higher = more signal, called active from +8 up or from −8 down;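 further: cell-free assay with purified firefly luciferase at 100 ng per well in PBS; test concentration not given here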
Sequence of Luciferin 4-monooxygenase (Photinus pyralis) (P08659 whole entry, looked up): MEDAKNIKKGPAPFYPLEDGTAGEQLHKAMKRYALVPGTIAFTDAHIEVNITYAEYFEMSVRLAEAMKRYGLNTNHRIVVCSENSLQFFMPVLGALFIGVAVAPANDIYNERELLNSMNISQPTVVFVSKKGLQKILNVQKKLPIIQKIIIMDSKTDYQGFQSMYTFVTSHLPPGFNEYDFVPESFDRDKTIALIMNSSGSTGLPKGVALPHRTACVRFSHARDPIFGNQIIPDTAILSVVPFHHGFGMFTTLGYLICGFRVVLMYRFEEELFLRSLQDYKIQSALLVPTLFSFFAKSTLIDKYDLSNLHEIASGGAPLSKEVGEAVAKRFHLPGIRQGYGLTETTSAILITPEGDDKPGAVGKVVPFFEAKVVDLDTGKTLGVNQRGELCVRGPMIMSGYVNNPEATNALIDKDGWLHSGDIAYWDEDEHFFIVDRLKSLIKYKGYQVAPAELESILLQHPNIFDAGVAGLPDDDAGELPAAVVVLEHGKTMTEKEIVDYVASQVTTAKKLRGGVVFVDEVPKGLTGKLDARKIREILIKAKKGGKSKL

[10] = system: Wnt5a (protein binding on small-molecule microarray); assay: Wnt5a binders on small-molecule microarray, primary screen, biophysical, 635/667 nm fluorescence (AID 1142); conditions: 635 nm fluorescence, higher = more signal;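 further: fluorescence read at 667 nm with signal to noise per printed feature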
[11] = cell viability in Huh7 cells, primary screen, cytotoxicity control for HCV replication inhibitor project, CellTiter-Glo luminescence, basal, 48 h (AID 1143); conditions: Huh7 HCV replicon, higher = more signal, called active from +8 up or from −8 down;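 further: Huh7 hepatoma cells carrying a hepatitis C replication reporter with no stimulus; test concentration not given here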
[12] = P. aeruginosa biofilm formation inhibitors, primary screen, PAO1 strain, BacTiter-Glo luminescence, LB-PBS (AID 1144); conditions: 12 h, higher = more signal
[13] = CREB reporter modulators without forskolin, primary screen, cell-based, PC12, CRE-LacZ reporter, unstimulated (AID 1145); conditions: no forskolin, luminescence, 4.5 h, higher = more signal, called active from +8 up or from −8 down
[14] = CREB reporter modulators under forskolin, primary screen, cell-based, PC12, CRE-LacZ reporter, forskolin-stimulated (AID 1146); conditions: luminescence, 4.5 h, higher = more signal, called active from +8 up or from −8 down;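 further: PC12 cells with 6xCRE LacZ reporter stimulated by forskolin 10 µM; beta-galactosidase reporter signal reflecting CREB driven transcription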
[15] = molecular target: Streptavidin (Streptomyces avidinii) (UniProt P22629); assay: streptavidin binders on small-molecule microarray, primary screen, artefact control for SMM compound annotation, biophysical, 635/667 nm fluorescence (AID 1147); conditions: streptavidin binding, higher = more signal;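 further: signal reflects streptavidin binding to arrayed compounds as a control protein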
Sequence of Streptavidin (Streptomyces avidinii) (P22629 whole entry, looked up): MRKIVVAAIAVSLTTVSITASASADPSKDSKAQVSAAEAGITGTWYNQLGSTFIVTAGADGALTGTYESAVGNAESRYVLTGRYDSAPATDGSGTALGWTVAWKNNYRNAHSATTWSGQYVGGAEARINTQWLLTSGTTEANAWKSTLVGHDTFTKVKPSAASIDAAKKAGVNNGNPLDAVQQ

[16] = small-molecule binders of probe aInhba, primary screen, biochemical, small-molecule microarray, 635/667 nm fluorescence (AID 1148); conditions: higher = more signal;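 further: score merges 667nm spot fluorescence with signal-to-noise for antibody binding to printed compounds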
Torsin-1A (Homo sapiens) [17] = molecular target: Torsin-1A (Homo sapiens) (UniProt O14656); assay: torsin A binders from cell lysate, primary screen, small-molecule microarray, wild-type, 635/667 nm (AID 1149); conditions: COS7 hTOR1A-WT lysate, 635 nm fluorescence, higher = more signal
Sequence of Torsin-1A (Homo sapiens) (O14656 whole entry, looked up): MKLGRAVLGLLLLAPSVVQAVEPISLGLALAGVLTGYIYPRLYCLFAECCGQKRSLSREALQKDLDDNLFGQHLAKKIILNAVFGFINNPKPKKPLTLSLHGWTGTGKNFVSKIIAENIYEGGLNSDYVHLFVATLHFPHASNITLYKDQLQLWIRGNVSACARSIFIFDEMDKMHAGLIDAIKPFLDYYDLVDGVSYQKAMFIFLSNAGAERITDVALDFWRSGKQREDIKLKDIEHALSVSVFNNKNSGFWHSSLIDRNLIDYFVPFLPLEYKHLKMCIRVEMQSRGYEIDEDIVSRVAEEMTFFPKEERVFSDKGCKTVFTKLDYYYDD

Torsin-1A (Homo sapiens) [18] = molecular target: Torsin-1A (Homo sapiens) (UniProt O14656); assay: small-molecule binders of mutant TOR1A in lysate, primary screen, cell lysate, small-molecule microarray, COS7 lysate, 635/667 nm fluorescence (AID 1150); conditions: COS7 hTOR1A mutant lysate, 635 nm fluorescence, higher = more signal;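 further: score pools 667 nm emission and signal to noise measuring lysate protein binding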
[19] = system: Sonic hedgehog protein (Shh); assay: small-molecule binders of Shh protein, primary screen, biochemical, small-molecule microarray, 635/667 nm fluorescence (AID 1151); conditions: small-molecule microarray binding, 635 nm fluorescence; higher = more signal;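 further: Shh protein binding to compounds spotted on small-molecule microarray slides; score combines spot fluorescence intensity with signal-to-noise across triplicate slides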

CN1C(=O)C2C=CC(C(O)c3cccc4ccccc34)N(NC(=O)OC(C)(C)C)C2C1=O (stereo not given)
composite z-score [1]: 1.45 | composite z-score [2]: 1.02 | composite z-score [3]: 1.83 | composite z-score [4]: 0.691 | composite z-score [5]: 0.435 | composite z-score [6]: -0.331 | z-score [7]: 0.274 | composite z-score (Lefty1): -0.516 | composite z-score [8]: 1.16 | z-score [9]: 0.216 (inactive) | composite z-score [10]: 0.611 | z-score [11]: 0.227 (inactive) | z-score [12]: 0.489 (inactive) | z-score [13]: 1 (inactive) | z-score [14]: 0.6 (inactive) | composite z-score [15]: 1.51 | composite z-score [16]: 0.723 | composite z-score (Torsin-1A (Homo sapiens) [17]): 0.104 | composite z-score (Torsin-1A (Homo sapiens) [18]): 1.41 | composite z-score [19]: -0.271

CCCCC=C[C@@H](NC(=O)CCc1ccccc1)c1ccccc1
composite z-score [1]: 0.838 | composite z-score [2]: 1.2 | composite z-score [3]: 0.507 | composite z-score [4]: 0.939 | composite z-score [5]: 0.361 | composite z-score [6]: 0.362 | z-score [7]: -2.3 | composite z-score (Lefty1): -0.0782 | composite z-score [8]: 1.07 | z-score [9]: 1.08 (inactive) | composite z-score [10]: 0.317 | z-score [11]: -1.98 (inactive) | z-score [12]: 0.175 (inactive) | z-score [13]: -0.951 (inactive) | z-score [14]: -0.0104 (inactive) | composite z-score [15]: 1.64 | composite z-score [16]: 0.128 | composite z-score (Torsin-1A (Homo sapiens) [17]): 0.677 | composite z-score (Torsin-1A (Homo sapiens) [18]): 0.701 | composite z-score [19]: 0.0847

O=C1O[C@@H](c2ccccc2)[C@@H](c2ccccc2)N2[C@@H](c3ccc(O)cc3)[C@]3(C(=O)Nc4ccc(C#CC5=CCCCC5)cc43)[C@@H](C(=O)Nc3nc4ccccc4s3)[C@H]12
composite z-score [1]: 1.15 | composite z-score [2]: 1.22 | composite z-score [3]: 0.32 | composite z-score [4]: 0.852 | composite z-score [5]: 1.25 | composite z-score [6]: 1.35 | z-score [7]: -1.8 | composite z-score (Lefty1): 1.54 | composite z-score [8]: 1.32 | z-score [9]: -1.34 (inactive) | composite z-score [10]: 0.61 | z-score [11]: -1.77 (inactive) | z-score [12]: -1.05 (inactive) | z-score [13]: -1.02 (inactive) | z-score [14]: -1.09 (inactive) | composite z-score [15]: 1.26 | composite z-score [16]: 1.37 | composite z-score (Torsin-1A (Homo sapiens) [17]): 0.828 | composite z-score (Torsin-1A (Homo sapiens) [18]): 0.221 | composite z-score [19]: 1.59

CCCC[C@@H](O)C1=C(COc2ccccc2)Cn2c(=O)n(-c3ccccc3)c(=O)n2[C@H]1CO
composite z-score [1]: -0.265 | composite z-score [2]: -0.476 | composite z-score [3]: -0.103 | composite z-score [4]: 0.729 | composite z-score [5]: -0.28 | composite z-score [6]: -0.242 | z-score [7]: 0.363 | composite z-score (Lefty1): -0.193 | composite z-score [8]: 0.31 | z-score [9]: -1.79 (inactive) | composite z-score [10]: -0.154 | z-score [11]: -1.86 (inactive) | z-score [12]: -0.569 (inactive) | z-score [13]: 1.67 (inactive) | z-score [14]: -1.23 (inactive) | composite z-score [15]: -0.447 | composite z-score [16]: -0.0762 | composite z-score (Torsin-1A (Homo sapiens) [17]): -0.218 | composite z-score (Torsin-1A (Homo sapiens) [18]): -0.348 | composite z-score [19]: -0.0649

COCCCNC(=O)[C@@]1(Cc2ccccc2N=[N+]=[N-])N=C(c2ccc(OCCCO)cc2)O[C@H]1c1ccccc1CN=[N+]=[N-]
composite z-score [1]: 2.71 | composite z-score [2]: 1.23 | composite z-score [3]: 1.06 | composite z-score [4]: 0.998 | composite z-score [5]: 1.04 | composite z-score [6]: 0.969 | z-score [7]: 1.64 | composite z-score (Lefty1): -0.113 | composite z-score [8]: 1.05 | z-score [9]: -3.93 (inactive) | composite z-score [10]: 0.972 | z-score [11]: -5.06 (inactive) | z-score [12]: -0.389 (inactive) | z-score [13]: 1.84 (inactive) | z-score [14]: -1.75 (inactive) | composite z-score [15]: 1.08 | composite z-score [16]: 0.246 | composite z-score (Torsin-1A (Homo sapiens) [17]): 0.554 | composite z-score (Torsin-1A (Homo sapiens) [18]): 0.752 | composite z-score [19]: -0.265

C=C(COC)C(=O)CC[C@H](OC(=O)c1ccccc1-c1ccccc1C(=O)O)c1ccc(CO)o1
composite z-score [1]: 0.581 | composite z-score [2]: 0.154 | composite z-score [3]: 0.36 | composite z-score [4]: -0.576 | composite z-score [5]: 1.35 | composite z-score [6]: 1.66 | z-score [7]: -0.666 | composite z-score (Lefty1): 1.5 | composite z-score [8]: -0.2 | z-score [9]: -0.846 (inactive) | composite z-score [10]: 0.634 | z-score [11]: 0.465 (inactive) | z-score [12]: -0.39 (inactive) | z-score [13]: 0.434 (inactive) | z-score [14]: 0.964 (inactive) | composite z-score [15]: -0.451 | composite z-score [16]: -0.179 | composite z-score (Torsin-1A (Homo sapiens) [17]): 0.507 | composite z-score (Torsin-1A (Homo sapiens) [18]): 1.79 | composite z-score [19]: 1.69

COC(=O)c1ccc(OC)c(/C=C\CC(CCc2ccccc2)OC(C)=O)c1 (stereo not given)
composite z-score [1]: -0.281 | composite z-score [2]: -0.133 | composite z-score [3]: 0.377 | composite z-score [4]: -0.177 | composite z-score [5]: 0.457 | composite z-score [6]: -0.293 | z-score [7]: 0.293 | composite z-score (Lefty1): 0.222 | composite z-score [8]: 0.476 | z-score [9]: -0.558 (inactive) | composite z-score [10]: -0.526 | z-score [11]: -0.785 (inactive) | z-score [12]: 0.245 (inactive) | z-score [13]: 1.04 (inactive) | z-score [14]: -0.0403 (inactive) | composite z-score [15]: 0.245 | composite z-score [16]: -0.182 | composite z-score (Torsin-1A (Homo sapiens) [17]): -0.813 | composite z-score (Torsin-1A (Homo sapiens) [18]): -0.152 | composite z-score [19]: 0.482

Cc1ccc(N2C(=O)c3ccccc3[C@](C)(C(=O)NC(C)C)[C@@H]2c2ccc(CO)cc2)nc1
composite z-score [1]: -2.03 | composite z-score [2]: -1.29 | composite z-score [3]: -1.72 | composite z-score [4]: -2.28 | composite z-score [5]: -0.739 | composite z-score [6]: -0.276 | z-score [7]: 0.0388 | composite z-score (Lefty1): -2.28 | composite z-score [8]: 0.654 | z-score [9]: -1.01 (inactive) | composite z-score [10]: -0.281 | z-score [11]: 0.328 (inactive) | z-score [12]: 0.306 (inactive) | z-score [13]: 0.155 (inactive) | z-score [14]: 0.521 (inactive) | composite z-score [15]: -1.78 | composite z-score [16]: -0.289 | composite z-score (Torsin-1A (Homo sapiens) [17]): -3.17 | composite z-score (Torsin-1A (Homo sapiens) [18]): 0.758 | composite z-score [19]: -0.974

CCCc1cc2c(n1Cc1ccc(OC)cc1)C(C)C1CN(C(=O)c3ccccc3)C(C)(C(=O)OC)C21 (stereo not given)
composite z-score [1]: 2.74 | composite z-score [2]: 1.24 | composite z-score [3]: 1.56 | composite z-score [4]: 1.01 | composite z-score [5]: 0.0092 | composite z-score [6]: -1.19 | z-score [7]: 0.788 | composite z-score (Lefty1): -0.515 | composite z-score [8]: 1.47 | z-score [9]: 0.062 (inactive) | composite z-score [10]: 0.562 | z-score [11]: -3.08 (inactive) | z-score [12]: 0.393 (inactive) | z-score [13]: 0.207 (inactive) | z-score [14]: 1.52 (inactive) | composite z-score [15]: 1.95 | composite z-score [16]: 0.297 | composite z-score (Torsin-1A (Homo sapiens) [17]): 0.0326 | composite z-score (Torsin-1A (Homo sapiens) [18]): 0.773 | composite z-score [19]: 0.0704
